What all share (conditions): 25 µM; exposure: 24-48 hpf
Assay [1] concerns Danio rerio Tg(wt1b:EGFP) embryo, pronephros. Kind of assay: glomerular separation, fold change vs DMSO control; higher = glomeruli further apart (abnormal). In outline:
(§1)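 Dechorionated Tg(wt1b:EGFP) zebrafish embryos were treated with 25 μM compound in 0.5% DMSO, in HEPES-buffered E3 with 0.003% PTU, from 24 to 48 hpf at 28.5°C. On maximum projections of dorsal pronephros images, 16 hand-placed reference points in Fiji gave distances and angles, and values more than 2 SD from the feature mean were left out. Results are fold changes over the mean of same-day DMSO-treated embryos.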

For assay [2] the test system is unchanged. Kind of assay: glomerular width (mean of left and right), fold change vs DMSO control; higher = wider glomerulus. In outline:
as §1

Assay [3] has the same test system. The assay can be described thus: fraction of imaged embryos annotated as normal kidney; higher = less nephrotoxic; extreme values may be limits of the assay. The method, boiled down:
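Tricaine-anaesthetised Tg(wt1b:EGFP) zebrafish larvae were oriented dorsally in agarose-filled 96-well plates, and their pronephroi were recorded by widefield fluorescence at 470 nm in 10 z-slices. Before this, the dechorionated embryos had been exposed in 12-well plates to 25 μM compound in 0.5% DMSO and 5 mM HEPES-buffered E3 with 0.003% PTU, from 24 to 48 hpf at 28.5°C. Maximum projections were annotated manually for each embryo, and the read-out is the fraction per treatment classed as normal kidney.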

The test system is the same in assay [4]. The assay can be described thus: pronephric angle neck segment to proximal convoluted tubule (mean of left and right), fold change vs DMSO control; higher = larger pronephric angle. In outline: as §1

Where a name gives a salt, the structure may show the parent alone. ± gives the standard deviation or the standard deviation of the averaged measurements.

For the molecule `C[n+]1ccccc1/C=N/O` [Pralidoxime chloride], the glomerular separation in assay [1] was determined as 0.691 ± 0.38. In assay [2], this molecule displayed a glomerular width of 0.9582 ± 0.0035. Moreover, the “fraction of imaged embryos annotated as normal kidney” value (“fraction of imaged embryos annotated” below) in assay [3] amounted to 0.833. In addition, the “pronephric angle neck segment” value in assay [4] worked out at 1.039 ± 0.01.

The molecule `COc1ccccc1Oc1c(NS(=O)(=O)c2ccc(C(C)(C)C)cc2)nc(-c2ncccn2)nc1OCCO` [Bosentan] displayed a glomerular separation in assay [1] of 1.19 ± 0.5. This molecule returned a glomerular width in assay [2] of 1.02 ± 0.034. In assay [3], the “fraction of imaged embryos annotated” value is 0.833. Besides, in assay [4], the “pronephric angle neck segment” value was 1.03 ± 0.029.

`C[C@]12C=CC(=O)C=C1CC[C@@H]1[C@@H]2C(=O)C[C@@]2(C)[C@H]1CC[C@]2(O)C(=O)CO` [Prednisone] showed a glomerular separation in assay [1] of 1.19 ± 0.48. The same molecule returned a glomerular width in assay [2] of 0.972 ± 0.03. Further, the “fraction of imaged embryos annotated” value in assay [3] is 0.833. The “pronephric angle neck segment” value in assay [4] turned out to be 1.08 ± 0.065.

Consider `Nc1ccc(C(=O)O)c(O)c1` [4-aminosalicylic acid], for which the glomerular separation in assay [1] amounted to 0.608 ± 0.17. Besides, in assay [2], the glomerular width stood at 0.9604 ± 0.008. Moreover, the “fraction of imaged embryos annotated” value in assay [3] turned out to be 0.833. Moreover, the “pronephric angle neck segment” value in assay [4] is 0.995 ± 0.018.

In assay [1], `CC(C)(C)NCC(O)COc1cccc2c1CCC(=O)N2` (configuration not stated) [Carteolol hydrochloride] yielded a glomerular separation of 1.21 ± 0.32. The glomerular width in assay [2] is 0.909 ± 0.034. Further, the “fraction of imaged embryos annotated” value in assay [3] came out at 0.917. For the same molecule, the “pronephric angle neck segment” value in assay [4] came to 1.01 ± 0.027.

For the molecule `COc1ccc(NS(=O)(=O)c2ccc(N)cc2)nn1` [Sulfamethoxypyridazine], in assay [1], the glomerular separation was determined as 0.681 ± 0.15. Also, in assay [2], the glomerular width was determined as 1.03 ± 0.1. Further, the “fraction of imaged embryos annotated” value in assay [3] is 1. Moreover, in assay [4], the “pronephric angle neck segment” value stood at 1.006 ± 0.0011.

`C[C@H]1c2cccc(O)c2C(=O)C2=C(O)[C@]3(O)C(=O)C(C(N)=O)=C(O)[C@@H](N(C)C)[C@@H]3[C@@H](O)[C@@H]21` [Doxycycline hydrochloride]: in assay [1], the glomerular separation is 1.09 ± 0.26. Further, the glomerular width in assay [2] came out at 1.02 ± 0.055. Moreover, the “fraction of imaged embryos annotated” value in assay [3] worked out at 0.833. Besides, the “pronephric angle neck segment” value in assay [4] was 1.034 ± 0.01.

As for `CNC(=O)c1c(I)c(C(=O)NCC(=O)Nc2c(I)c(C(=O)O)c(I)c(C(=O)NCCO)c2I)c(I)c(N(C)C(C)=O)c1I` [Ioxaglic acid], the glomerular separation in assay [1] stood at 0.975 ± 0.39. In assay [2], the glomerular width came out at 1.03 ± 0.037. For the same molecule, the “fraction of imaged embryos annotated” value in assay [3] amounted to 0.818. The “pronephric angle neck segment” value in assay [4] was found to be 0.982 ± 0.035.

Source of the values: the supplement of paper PMC7366291.
